This is a sample that favours compounds with a hit; in the whole collection about 2.1% have one here.
F508del corr = F508del CFTR correction, initial screen, CFBE line, single point; CFBE cells, YFP halide quenching; stimulated with forskolin plus potentiator P3; % fluorescence drop versus neutral controls; activity (quench increase), % at 7.58 µM; hit rate 0.36% among 350,000;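 active = mean added fluorescence quench of at least 8% versus neutral control, with both replicates also reaching 8%; inconclusive = only one of the mean or replicate conditions met; inactive = mean below 8% and not both replicates reaching 8%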;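 also: cells transiently co-express mutant CFTR-F508del with the halide-sensitive YFP; corrector assay measuring rescue of mutant channel to the surface after 24 h compound exposure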
PvdQ acylase = P. aeruginosa PvdQ acylase inhibitors, primary screen, biochemical, fluorescence, plate reader and imaging, single point | PvdQ acylase [Pseudomonas aeruginosa LESB58] | purified PvdQ acylase | inhibition, % at 10 µM | hit rate 0.063% among 340,000; in the data active = inhibition above about 30%, passing the limit was not always enough; inconclusive = no clear call, values can overlap the other calls
ERAP1 inh = human ERAP1 aminopeptidase inhibitors, primary screen, biochemical, single point, plate reader; hit rate 0.15% among 340,000; recombinant ERAP1, Leu-AMC fluorescence, 60 min; inhibition, % at 10.7 µM; Endoplasmic reticulum aminopeptidase 1 (Homo sapiens), Q9NZ08;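 active = mean replicate inhibition of at least 30%, or all replicates individually reaching that 30% level; inactive = mean below 30% and not every replicate reaching it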
Target sequence (Q9NZ08 whole entry, looked up): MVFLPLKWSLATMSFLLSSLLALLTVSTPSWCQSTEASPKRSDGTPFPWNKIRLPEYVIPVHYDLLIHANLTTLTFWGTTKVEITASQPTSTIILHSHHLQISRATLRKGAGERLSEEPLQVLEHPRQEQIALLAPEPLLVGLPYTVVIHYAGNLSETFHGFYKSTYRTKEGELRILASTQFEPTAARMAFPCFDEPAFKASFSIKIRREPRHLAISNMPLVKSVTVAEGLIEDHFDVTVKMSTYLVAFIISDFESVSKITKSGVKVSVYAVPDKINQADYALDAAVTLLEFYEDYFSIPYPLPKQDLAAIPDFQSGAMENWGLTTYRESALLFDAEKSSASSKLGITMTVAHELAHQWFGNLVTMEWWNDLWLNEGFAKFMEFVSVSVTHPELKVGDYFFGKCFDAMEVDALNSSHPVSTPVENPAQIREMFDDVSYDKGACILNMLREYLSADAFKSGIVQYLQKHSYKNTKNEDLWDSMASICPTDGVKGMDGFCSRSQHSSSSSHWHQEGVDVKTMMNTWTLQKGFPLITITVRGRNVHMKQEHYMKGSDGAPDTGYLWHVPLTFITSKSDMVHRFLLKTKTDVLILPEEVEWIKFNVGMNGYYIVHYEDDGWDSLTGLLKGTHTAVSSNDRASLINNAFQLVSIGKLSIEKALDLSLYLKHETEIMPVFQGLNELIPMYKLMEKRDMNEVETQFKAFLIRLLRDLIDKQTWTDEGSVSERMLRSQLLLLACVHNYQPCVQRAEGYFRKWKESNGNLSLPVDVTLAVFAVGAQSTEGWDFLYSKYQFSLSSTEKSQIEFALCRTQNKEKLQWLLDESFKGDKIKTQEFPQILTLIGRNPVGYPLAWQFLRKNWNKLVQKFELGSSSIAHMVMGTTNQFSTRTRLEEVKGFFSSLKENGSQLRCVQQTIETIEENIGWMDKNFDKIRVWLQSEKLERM
ARNT-TACC3 inh = disruptors of ARNT/TACC3 protein interaction, primary screen, biochemical, AlphaScreen, single concentration. AlphaScreen His-ARNT PAS-B/GST-TACC3 binding, luminescence; TACC3 fragment carries E629A point mutation. hit rate 0.66% among 390,000. Transforming acidic coiled-coil-containing protein 3 (Homo sapiens), Q9Y6A5. inhibition, % at 9.99 µM;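 active = mean inhibition of replicates at least 50% and at least half of replicates each reaching 50%; inconclusive = half or more replicates reach 50% but mean below 50%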
Ecoli rRNA inh = reduced GFP signal of wild-type E. coli, primary screen, bacterial rRNA inhibitor project, GFP/RFP fluorescence, OD600, single point | E. coli WT GFP vs humanized-ribosome RFP mutants, 24 h; active compounds read low; DMSO median 0, no signal -100 | GFP signal change (wild-type ribosome), % (concentration not given with the values) | hit rate 1.6% among 350,000 | AID 720706, 2013;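 active = significant combined selectivity score with lowered wild-type GFP, culture density cut under 30%, mutant RFP and density less affected; inactive = any of these conditions unmet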
AID977621 = growth inhibition of wild-type GFP E. coli, dose response, H69 mutant RFP, cherry-pick | 1,900 tested, under 10 active | E. coli wild-type GFP strain growth, fluorescence, 24 h | activity change, negative = inhibition at 50 µM | shares compounds with Ecoli rRNA inh;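 active = Wild-type ribosome reporter drop at least double the humanized mutant ribosome reporter drop, growth loss under a set limit; inconclusive = no clear call, values can overlap the other calls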;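 also: wild-type GFP and H69 mutant RFP strains grown together 50/50 in each well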
AID977628 = E. coli growth inhibition, wild-type GFP versus h24 humanized RFP strain, dose response, h24 mutant RFP vs wild-type GFP, cherry-pick. shares compounds with Ecoli rRNA inh. E. coli WT GFP strain growth, fluorescence, 24 h. activity change, negative = inhibition at 50 µM. 1,900 tested, under 10 active;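 active = compound lowering the normal-ribosome reporter at least twice as much as the humanized-ribosome reporter, growth loss under a set limit; inconclusive = no clear call, values can overlap the other calls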;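 also: wild-type GFP and h24 humanized RFP strains co-cultured 1 to 1 per well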
Large screens that a line does not name were inactive (follow-up assays come after a bar, where shown); ! = not confirmed by another sample.

CCOC(=O)c1ccc(NC(=O)Nc2ccc(OC)c(OC)c2)cc1	none (no result: F508del corr, ERAP1 inh, Ecoli rRNA inh)
O=C(COC(=O)C1CC2C=CC1C2)NCCc1ccccc1 (stereo not given)	Ecoli rRNA inh -21.1 | AID977621 inactive | AID977628 inactive
Cc1nc2cc(C(=O)O)ccc2n1-c1ccccc1	none
CC(=O)Nc1ccc(S(=O)(=O)Nc2cccc(-c3nc4cc(C)ccc4o3)c2)cc1	F508del corr 11, Ecoli rRNA inh -18 (no result: ERAP1 inh) | AID977621 inactive
O=C(C[C@H]1C[C@H]2c3cc(NC(=O)CC4CC4)ccc3O[C@H]2[C@@H](CO)O1)NCc1cccc(F)c1	none (no result: PvdQ acylase)
COc1ccccc1NC(=O)COC(=O)Cc1c[nH]c2ccccc12	Ecoli rRNA inh -17.2 | AID977621 inactive | AID977628 inactive
CO[C@@H]1CN(C)C(=O)c2cc(NC(=O)C3CC3)ccc2OC[C@@H](C)N(C(C)=O)C[C@@H]1C	none (no result: PvdQ acylase)
COc1ccc(NS(=O)(=O)c2cc(C(=O)OC(C)C(=O)N3CCOCC3)ccc2Cl)cc1 (stereo not given)	none
Nc1nc2c(ncn2[C@@H]2O[C@H](C(=O)N[C@H](Cc3ccccc3)C(=O)NC3CCCCC3)[C@@H](O)[C@H]2O)c(=O)[nH]1	none (no result: PvdQ acylase, ARNT-TACC3 inh)
COc1ccc(-c2nn(-c3ccccc3C)cc2CNCc2cccnc2)cc1F	Ecoli rRNA inh -18 | AID977621 inactive | AID977628 inactive
C[C@H](CO)N1C[C@H](C)[C@@H](CN(C)C(=O)CCC(F)(F)F)OCCCC[C@H](C)Oc2ccc(NC(=O)Nc3ccccc3)cc2C1=O	none (no result: PvdQ acylase)
O=C(Nc1ccc(Cl)cc1)N1C[C@H]2[C@@H](c3ccccc31)[C@@H](CO)N2C(=O)c1ccccn1	Ecoli rRNA inh -23 (no result: PvdQ acylase) | AID977621 inactive
O=C1CSC(=S)N1N=Cc1cccc2ccccc12	none
NC(=O)c1ccccc1OCCOc1ccc(Br)cc1	Ecoli rRNA inh -26 | AID977621 inactive | AID977628 inactive
C[C@@H]1CN([C@@H](C)CO)C(=O)c2cc(NC(=O)Nc3cccc4ccccc34)ccc2O[C@@H](C)CCCCO[C@@H]1CN(C)C	none (no result: PvdQ acylase, ERAP1 inh, ARNT-TACC3 inh) | AID977621 inactive | AID977628 inconclusive
O=C(NC1CCCCC1)N[C@H]1CC[C@H](CCNS(=O)(=O)c2ccccc2)O[C@H]1CO	none (no result: PvdQ acylase)
CCCn1nnnc1NCc1ccccc1OCc1cccs1	Ecoli rRNA inh -20 | AID977621 inactive
COc1ccccc1C1CCN(C(=O)c2ccco2)CC1	Ecoli rRNA inh -23 | AID977621 inactive | AID977628 inconclusive
COc1ccc(C#Cc2ccc([C@@H]3[C@H]4CN(C(=O)c5cccnc5)CC(=O)N4[C@H]3CO)cc2)cc1	none (no result: PvdQ acylase, ARNT-TACC3 inh)
Cc1noc(C)c1S(=O)(=O)Nc1ccc2c(c1)C(=O)N([C@H](C)CO)C[C@@H](C)[C@@H](CN(C)S(C)(=O)=O)O2	none (no result: PvdQ acylase)
CCCNC(=O)N1[C@@H]2CNC[C@H]1C2c1ccc(-c2ccc(C)cc2)cc1 (stereo not given in full)	none (no result: PvdQ acylase, ERAP1 inh, ARNT-TACC3 inh)
COc1cccc(-c2ccc(C3[C@@H]4CN(S(=O)(=O)Cc5ccccc5)C[C@H]3N4)cc2)c1 (stereo not given in full)	none (no result: PvdQ acylase, ERAP1 inh, ARNT-TACC3 inh)
CCn1c(COc2cccc(OC)c2)nnc1SCC(=O)Nc1cc(OC)ccc1OC	Ecoli rRNA inh -23 (no result: F508del corr) | AID977621 inactive | AID977628 inactive
O=C(Nc1ccc(S(=O)(=O)NC2=NCCCCC2)cc1)c1ccc([N+](=O)[O-])s1	Ecoli rRNA inh -20 | AID977621 inconclusive | AID977628 inactive
CN(c1ccccc1)S(=O)(=O)c1cccc(C(=O)OCC(=O)NCc2ccccc2)c1	none
CCOC(=O)c1ccc(CC(=O)c2ccc(O)c(O)c2O)o1	none
CC(C)CNc1nc(S(=O)(=O)c2ccccc2)c(Cl)s1	Ecoli rRNA inh -40 | AID977621 inconclusive | AID977628 inactive
Fc1cccc(Cc2noc(CN3CCCCC3CCc3ccccn3)n2)c1 (stereo not given)	Ecoli rRNA inh -25.2 | AID977628 inactive
Cc1ccc(CNS(=O)(=O)c2ccc3c(c2)NC(=O)CS3)cc1	Ecoli rRNA inh -20 | AID977621 inconclusive
O=S(=O)(Cc1ccccc1)N1CCCCN2[C@@H](CO)[C@H](c3ccc(C#Cc4ccccc4)cc3)[C@@H]2C1	Ecoli rRNA inh -47 (no result: PvdQ acylase) | AID977628 inconclusive
COc1ccc(-c2ccnc3cc(C(=O)O)nn23)cc1	none
FC(F)(F)c1ccc(Cl)c(CN2CCN(c3ncc(Cc4ccccc4)cn3)CC2)c1	none (no result: PvdQ acylase, ARNT-TACC3 inh)
CN1C(=O)c2cc(NC(=O)Nc3ccc(Cl)cc3)ccc2OC[C@@H]2O[C@@H](CC(=O)NCCN3CCCCC3)CC[C@@H]21	none (no result: PvdQ acylase)
Cc1cccc(OCCC(=O)Nc2ccc(F)c(F)c2)c1	Ecoli rRNA inh -41.3 | AID977621 inactive
Cc1ccc(-c2ccc3c(c2)O[C@@H](CN(C)Cc2cccc(C(=O)O)c2)[C@@H](C)CN([C@H](C)CO)S3(=O)=O)cc1	none (no result: PvdQ acylase)
Cc1noc(C)c1S(=O)(=O)Nc1ccc2c(c1)C(=O)N([C@H](C)CO)C[C@H](C)[C@H](CN(C)C(=O)Nc1ccc(C(F)(F)F)cc1)OCCCC[C@@H](C)O2	none (no result: PvdQ acylase)
Clc1ccc(Oc2ccccc2)c2ncccc12	none (no result: F508del corr)
COc1ccc(S(=O)(=O)N(C)C[C@@H]2Oc3ccc(NC(=O)C4CCCCC4)cc3CC(=O)N([C@@H](C)CO)C[C@H]2C)cc1	none (no result: PvdQ acylase)
O=C1CCCCC1Nc1ccc(Br)cc1 (stereo not given)	Ecoli rRNA inh -18.6 | AID977621 inactive | AID977628 inactive
COCC#Cc1ccc2c(c1)O[C@@H](CN(C)S(=O)(=O)c1cccc(F)c1)[C@@H](C)CN([C@H](C)CO)S2(=O)=O	Ecoli rRNA inh -19.7! (no result: PvdQ acylase) | AID977621 inactive
Cc1ccc(S(=O)(=O)Nc2ccc3c(c2)C(=O)N([C@H](C)CO)C[C@@H](C)[C@H](CN(C)C(=O)c2ccccc2)OCCCC[C@@H](C)O3)cc1	Ecoli rRNA inh -16 (no result: PvdQ acylase) | AID977621 inactive | AID977628 inconclusive
CN1C(=O)c2cc(NC(=O)c3ccc(F)cc3)ccc2OC[C@@H]2O[C@@H](CC(=O)O)CC[C@H]21	none (no result: PvdQ acylase)
COc1cccc(C(=O)Nc2ccccc2)c1	none (no result: F508del corr, ERAP1 inh, Ecoli rRNA inh)
O=C(COC(=O)CCSc1ccc(F)cc1)NCc1ccc(F)cc1	Ecoli rRNA inh -17.3 | AID977628 inconclusive

From PubChem
